In PubChem BioAssay (Tox21):
Where “and” joins values, the source holds several entries; their conditions need not be identical. Equal values may be shown once. Inconclusive results are not listed. Entries that show only a call come without a potency. Some structures have more than one record in an assay (separate samples or runs), and their calls can disagree. Calls of active or inactive are those of the source. Unless noted, calls come from the whole dose curve; as a rule, active = well fitted curve in the direction sought with a large enough effect in the repeat runs; inconclusive = weak or mixed curves; inactive = no such curve, though single readings can be large; an effect the other way counts as inactive or inconclusive.

How the values were obtained:
[1] = target: Luciferin 4-monooxygenase (Photinus pyralis) (UniProt P08659); experiment: qHTS assay to identify small molecule inhibitors of firefly luciferase (AID 1224835); note: nearly all actives have a fitted effect of over 25% in size; note: potency is the fitted concentration of half-maximal effect
Sequence of Luciferin 4-monooxygenase (Photinus pyralis) (P08659 whole entry, looked up): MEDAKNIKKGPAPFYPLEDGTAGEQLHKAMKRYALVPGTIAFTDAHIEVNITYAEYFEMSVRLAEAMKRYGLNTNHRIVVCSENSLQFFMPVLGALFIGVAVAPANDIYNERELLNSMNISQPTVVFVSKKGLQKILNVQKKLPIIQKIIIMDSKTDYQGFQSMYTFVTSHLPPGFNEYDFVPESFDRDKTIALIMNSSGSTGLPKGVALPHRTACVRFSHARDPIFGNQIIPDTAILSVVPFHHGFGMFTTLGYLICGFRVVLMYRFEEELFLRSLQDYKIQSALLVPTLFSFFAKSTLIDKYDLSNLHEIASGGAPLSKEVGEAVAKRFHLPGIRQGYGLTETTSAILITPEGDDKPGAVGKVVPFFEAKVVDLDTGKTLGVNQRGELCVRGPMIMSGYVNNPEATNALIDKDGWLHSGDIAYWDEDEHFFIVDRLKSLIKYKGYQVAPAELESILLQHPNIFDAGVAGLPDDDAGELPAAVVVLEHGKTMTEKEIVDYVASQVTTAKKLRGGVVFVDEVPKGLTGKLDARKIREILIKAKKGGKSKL
Outline: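 Quantitative HTS format; KM concentrations of both substrates. Purified P. pyralis FLuc activity quantified from luminescence images.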

[2] = qHTS assay to identify small molecule agonists of the constitutive androstane receptor (CAR) signaling pathway - cell viability counter screen (AID 1224836); note: nearly all actives have a fitted effect of over 45% in size; note: potency is the fitted concentration of half-maximal effect
Outline: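 HepG2 cells stably carrying hCAR and a CYP2B6-2.2kb reporter; 15-concentration compounds plus PK11195 (final 0.75 uM), 23 hr at 37 C/5% CO2. Viability read by CellTiter-Fluor fluorescence.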

[3] = qHTS assay to identify small molecule antagonists of the constitutive androstane receptor (CAR) signaling pathway - cell viability counter screen (AID 1224837); note: nearly all actives have a fitted effect of over 45% in size; note: potency is the fitted concentration of half-maximal effect
Outline: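 Counter screen run in HepG2-CYP2B6-hCAR cells: 4 hr settle, compound titration (15 concentrations) with 50 nM CITCO, 23 hr at 37 C/5% CO2, CellTiter-Fluor fluorescence.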

[4] = target: Nuclear receptor subfamily 1 group I member 3 (Homo sapiens) (UniProt Q14994); experiment: qHTS assay to identify small molecule antagonists of the constitutive androstane receptor (CAR) signaling pathway (AID 1224838);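 note: HepG2 cells stably expressing hCAR with CYP2B6 luciferase reporter stimulated by CITCO; nearly all actives have a fitted effect of over 40% in size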
Sequence of Nuclear receptor subfamily 1 group I member 3 (Homo sapiens) (Q14994 whole entry, looked up): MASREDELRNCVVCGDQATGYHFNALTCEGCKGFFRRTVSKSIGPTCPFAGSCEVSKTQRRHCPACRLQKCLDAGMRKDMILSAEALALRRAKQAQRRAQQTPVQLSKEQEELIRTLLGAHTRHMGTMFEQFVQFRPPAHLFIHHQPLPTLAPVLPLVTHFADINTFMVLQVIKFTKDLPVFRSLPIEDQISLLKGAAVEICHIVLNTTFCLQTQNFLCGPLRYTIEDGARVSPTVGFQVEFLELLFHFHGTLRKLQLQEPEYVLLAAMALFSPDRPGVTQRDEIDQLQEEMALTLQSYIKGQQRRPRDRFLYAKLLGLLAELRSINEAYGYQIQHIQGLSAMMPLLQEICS
Outline: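 Cell line: HepG2 double-stable for hCAR and CYP2B6-2.2kb reporter. Agonist: CITCO, 50 nM final. Compounds: 15 concentrations, 24 h, 37 C. Detection: ONE-Glo luminescence.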

[5] = target: Nuclear receptor subfamily 1 group I member 3 (Homo sapiens) (UniProt Q14994); experiment: qHTS assay to identify small molecule agonists of the constitutive androstane receptor (CAR) signaling pathway (AID 1224839); note: nearly all actives have a fitted effect of over 15% in size; note: potency is the fitted concentration of half-maximal effect
Outline: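 HepG2 cells stably co-transfected with hCAR and a CYP2B6-2.2kb luciferase reporter; compounds at 15 concentrations with 0.75 uM PK11195 present. After 24 hr at 37 C, luciferase read by ONE-Glo luminescence.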

[6] = qHTS assay to identify small molecule antagonists of the estrogen related receptor signaling pathway with the pleiotropic PPARgamma coactivator (PGC) from Tox21 10K library - cell viability counter screen (AID 1224840; active = well fitted cell-killing curve with a large enough effect in the repeat runs, not every such curve was filed as active; note: nearly all actives have a fitted effect of over 40% in size; note: potency is the fitted concentration of half-maximal effect)
Outline: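 Following seeding of 2,000 PGC/ERR cells/well and 6 hours' incubation, test compounds were delivered in DMSO. The plates then sat 17.5 hours at 37 C before a fluorogenic live-cell protease reagent (CellTiter-Fluor) was read after 30 min.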

[7] = qHTS assay to identify small molecule agonists of the estrogen related receptor signaling pathway with the pleiotropic PPARgamma coactivator (PGC) from Tox21 10K library (AID 1224842); note: nearly all actives have a fitted effect of over 15% in size; note: potency is the fitted concentration of half-maximal effect
Outline: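 PGC/ERR reporter cells (NTP line) were seeded 2,000 per well, rested 6 h at 37 C/5% CO2, then pin-dosed with compounds in DMSO for 18 h at 37 C; luciferase read by One-Glo luminescence after 30 min at room temperature.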

[8] = qHTS assay to identify small molecule antagonists of the estrogen related receptor signaling pathway with the pleiotropic PPARgamma coactivator (PGC) from Tox21 10K library (AID 1224841; call rule not given here; note: series mostly up to about 92 µM; actives are mostly falling curves and most rising ones were filed inactive; nearly all actives have a fitted effect of over 50% in size)
Outline: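 qHTS antagonist format: PGC/ERR cells, 2k/well, compound in DMSO by pin transfer after 6 h attachment, 18 h treatment at 37 C, One-Glo luminescence read at 30 min.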

Compound	Potency [1]	Potency [2]	Potency [3]	Potency [4]	Potency [5]	Potency [6]	Potency [7]	Potency [8]
COc1ccc(OC)c(C(O)CNC(=O)CN)c1 (centres undefined)	inactive	inactive	inactive	inactive	inactive	inactive	inactive	–
CC(C)CC(C)(O)C#CC(C)(O)CC(C)C (centres undefined)	–	inactive	inactive	–	inactive	–	inactive	–
COC(=O)Nc1nc2ccc(S(=O)c3ccccc3)cc2[nH]1 (centres undefined)	inactive	inactive	inactive	inactive	inactive and 6.68 µM (active)	inactive	inactive and 11.9 µM (active)	inactive
OC[C@H]1O[C@@H]2O[C@H]3[C@H](O)[C@@H](O)[C@@H](O[C@H]4[C@H](O)[C@@H](O)[C@@H](O[C@H]5[C@H](O)[C@@H](O)[C@@H](O[C@H]6[C@H](O)[C@@H](O)[C@@H](O[C@H]7[C@H](O)[C@@H](O)[C@@H](O[C@H]8[C@H](O)[C@@H](O)[C@@H](O[C@H]1[C@H](O)[C@H]2O)O[C@@H]8CO)O[C@@H]7CO)O[C@@H]6CO)O[C@@H]5CO)O[C@@H]4CO)O[C@@H]3CO	inactive	inactive	inactive	–	inactive	–	–	–
CCCc1c(OCCCCc2nn[nH]n2)ccc(C(C)=O)c1O	inactive	inactive	inactive	–	inactive	inactive	–	–
CC(CCC(=O)O)(c1ccc(O)cc1)c1ccc(O)cc1	inactive	inactive	inactive	–	inactive	inactive	inactive	inactive
Nc1ccccc1N	8.15 µM (active) and 1.78 µM (active)	–	–	inactive	24.3 µM (active)	inactive	–	–
c1ccc(Nc2ccccc2)cc1	–	inactive	inactive	–	inactive	–	inactive	inactive
Cc1cc2nc3c(=O)[nH]c(=O)nc-3n(C[C@H](O)[C@H](O)[C@H](O)CO)c2cc1C	inactive	–	–	inactive	inactive	–	–	–
CCCCOCCOCCOCCO	inactive	inactive	inactive	inactive	inactive	inactive	inactive	–
O=C1c2cccc(O)c2C(=O)c2c(O)cccc21	inactive	inactive	inactive	–	inactive	inactive	inactive	–
CC(=O)O[C@]1(C(C)=O)CC[C@H]2[C@@H]3C=C(Cl)C4=CC(=O)[C@@H]5C[C@@H]5[C@]4(C)[C@H]3CC[C@@]21C	inactive	inactive	inactive	–	–	inactive	–	–
O=S(=O)(O)c1ccc(O)cc1	inactive	inactive	inactive	–	–	inactive	–	–
CC(=O)CC/C=C(\C)CCC=C(C)C	inactive	inactive	inactive	–	inactive	inactive	–	–
CC(C)=CCCC(C)CCO (centres undefined)	inactive	inactive	inactive	–	–	inactive	–	–
COc1cc([C@@H]2c3cc4c(cc3[C@H](O)[C@H]3COC(=O)[C@H]23)OCO4)cc(OC)c1OC	inactive	inactive	–	–	inactive	–	–	–
O=CCc1ccccc1	inactive	inactive	inactive	–	inactive	–	–	–

Compound	Potency [1]	Potency [2]	Potency [3]	Potency [4]	Potency [5]	Potency [6]	Potency [7]	Potency [8]
Cc1ccc(C(=O)c2cc(O)c(O)c([N+](=O)[O-])c2)cc1	63.3 µM (active) and 34.7 µM (active)	43.3 µM (active)	–	–	–	43.3 µM (active) and inactive	inactive	–
O=c1oc(=O)c2cc3c(=O)oc(=O)c3cc12	inactive	inactive	inactive	inactive	inactive	–	inactive	–
C[Si](C)(C)O[Si](C)(C)C	inactive	inactive	inactive	–	–	inactive	–	–
CC1=CC2C3CC(C=C3C)C2C1 (centres undefined)	inactive	inactive	inactive	inactive	inactive	inactive	inactive	–
CCOC(=O)C(C#N)=C(c1ccccc1)c1ccccc1	inactive	inactive	inactive	–	3.86 µM (active) and 3.76 µM (active)	inactive	inactive	–
CN1C(C(=O)Nc2ccccn2)=C(O)c2ccccc2S1(=O)=O	–	inactive	inactive	inactive	inactive	–	–	–
CC(C)OB(OC(C)C)OC(C)C	inactive	inactive	inactive	inactive	inactive	inactive	inactive	inactive
NNc1ccc(C(=O)O)cc1	32.1 µM (active) and 4.53 µM (active)	inactive	inactive	–	–	inactive	–	–
COC(=O)C1=C(C)NC(C)=C(C(=O)OCCN(C)Cc2ccccc2)C1c1cccc([N+](=O)[O-])c1 (centres undefined)	inactive	48.3 µM (active)	43 µM (active) and 23.7 µM (active)	inactive	inactive	30.5 µM (active) and 26.6 µM (active)	–	–
C=C(C)C1CC=C(C)CC1 (centres undefined)	inactive	inactive	inactive	–	inactive	–	–	–
O=C(COc1ccc(Cl)cc1)N1CCN(Cc2ccc3c(c2)OCO3)CC1	inactive	inactive	inactive	inactive	inactive	inactive	inactive	–
CC(=O)C1(C)CC2=C(CCCC2(C)C)CC1C (centres undefined)	inactive	inactive	inactive	–	inactive	inactive	inactive	–
CC1=CCC(C(C)(C)O)CC1 (centres undefined)	inactive	inactive	inactive	–	–	inactive	–	–
c1ccc2sc(SSN3CCOCC3)nc2c1	22.4 µM (active) and 15.9 µM (active)	inactive	–	–	–	–	inactive	–
O=Cc1ccccc1O	inactive	inactive	inactive	–	inactive	inactive	–	–
O=C(/C=C/C=C/c1ccc2c(c1)OCO2)N1CCCCC1	5.04 µM (active) and 6.33 µM (active)	inactive	inactive	inactive	1.73 µM (active) and 3.86 µM (active)	inactive	17.3 µM (active) and 9.69 µM (active)	–
